Measurements as given in PubChem BioAssay AID624151 (Broad Institute, 2012).
Among all 28,000 compounds or so, about 410 (1.5%) were called active. No stated cut-off is given here; in the data, active means activation above about 52%; inconclusive means no clear call, values can overlap the other calls; inactive means below that. The entries come from a sample that favours actives as a whole.

test: mutant p53 pathway re-activators, primary screen, cell-based, SW480, luciferase, single point, HTS (AID 624151); conditions: SW480 PUMA-promoter luciferase, p53 mutant reactivation; at 9.98 µM; active compounds read high

SMILES	activation
O=C(O)CCSc1nnc2c(n1)[nH]c1ccccc12	-2.83% (inactive)
Cc1ccccc1-c1ccc2c(c1)O[C@@H](CN(C)C(=O)Nc1ccc(F)cc1)[C@H](C)CN([C@@H](C)CO)S2(=O)=O	-36.4% (inactive)
C[C@H](O)C#Cc1cnc2c(c1)C(=O)N([C@@H](C)CO)C[C@H](C)[C@H](CN(C)C(=O)c1ccccc1)O2	10.7% (inactive)
COc1ccc(NC(=O)CSC2CC(=O)N(c3ccc(F)cc3)C2=O)cc1 (stereo unspecified)	-1.05% (inactive)
CCn1cc(CNC(=S)Nc2cc(OC)ccc2OC)cn1	-10.5% (inactive)
COc1ccc(NC(=O)CSc2nnnn2C)cc1Cl	47.7% (inactive)
O=C(NCc1ccccn1)c1ccccc1C(=O)c1ccccc1	-9.74% (inactive)
CCOC(=O)c1c(NC(=S)Nc2cnccn2)sc2c1CCCCCC2	-14.1% (inactive)
Cc1ccc(S(=O)(=O)N(C)C[C@@H]2Oc3c(NC(=O)C4CC4)cccc3C(=O)N([C@H](C)CO)C[C@@H]2C)cc1	-8.13% (inactive)
C[C@@H]1CN([C@H](C)CO)C(=O)c2c(c3ccccc3n2C)-c2ccccc2CO[C@H]1CN(C)S(=O)(=O)c1ccccc1F	1.72% (inactive)
O=C(CS(=O)(=O)Cc1ccccc1)Nc1cccnc1	-13.2% (inactive)
Cc1cc(C)n2nc(SCC(=O)Nc3ccccc3[N+](=O)[O-])nc2n1	-13.8% (inactive)
C[C@H](CO)N1C[C@H](C)[C@H](CN(C)Cc2cccc(C(=O)O)c2)Oc2ncc(-c3ccccc3F)cc2C1=O	5.45% (inactive)
C[C@@H]1CCCCO[C@@H](CN(C)S(=O)(=O)c2cn(C)cn2)[C@H](C)CN([C@H](C)CO)C(=O)c2cc(NC(=O)NC3CCCCC3)ccc2O1	17% (inactive)
COc1ccccc1NC(=O)N(C)C[C@@H]1Oc2ncc(Br)cc2C(=O)N([C@@H](C)CO)C[C@@H]1C	3.31% (inactive)
C/C=C/c1cnc2c(c1)C(=O)N([C@H](C)CO)C[C@H](C)[C@@H](CN(C)C(=O)c1cccc(F)c1)O2	0.956% (inactive)
Cc1ccc(C(=O)Oc2ccc(C(=O)CSc3nc4ccccc4o3)cc2)cc1	45.6% (inactive)
C[C@@H]1CN([C@H](C)CO)S(=O)(=O)c2ccc(C#CC3CC3)cc2O[C@H]1CN(C)C(=O)C1CCCCC1	-13.7% (inactive)
CCOc1ccc(NC(=O)Cn2c(=O)n(-c3ccc(Cl)cc3)c(=O)c3c4c(sc32)CCC4)cc1	-5.81% (inactive)
CN(CC(=O)Nc1ccccc1C#N)S(=O)(=O)c1ccc2ccccc2c1	0.461% (inactive)
CCOC(=O)c1c(NC(=O)C(C)Oc2ccc3c(C)cc(=O)oc3c2)sc2c1CCC2 (stereo unspecified)	18.5% (inactive)
CC(C)(C)c1ccc(OCC(=O)Nc2cccc(NC(=O)c3ccccc3)c2)cc1	39.6% (inactive)
CCCNC(=O)N(C)C[C@@H]1Oc2ncc(-c3cccc(C#N)c3)cc2C(=O)N([C@@H](C)CO)C[C@@H]1C	2.46% (inactive)

SMILES	activation
CC(C)C#Cc1ccc2c(c1)O[C@@H](CN(C)Cc1ccncc1)[C@@H](C)CN([C@@H](C)CO)S2(=O)=O	-4.79% (inactive)
CC(=O)Nc1ccc(NC(=O)CSc2nnc3c4cc(Br)ccc4n(C)c3n2)cc1	-24.7% (inactive)
CCn1c(SCC(=O)Nc2cc(Cl)c(Cl)cc2Cl)nnc1-c1ccccc1Cl	-3.77% (inactive)
Cc1ccc(C(=O)O)cc1S(=O)(=O)NCCCO	-7.19% (inactive)
Cc1cc(C)c2oc(-c3cccc(NC(=O)COc4ccc(Br)cc4)c3C)nc2c1	-29.6% (inactive)
Cc1ccccc1-n1c(C)cc(/C=C2\NC(=O)NC2=O)c1C	22.9% (inactive)
Cc1ccn2c(NC(=O)C(C)(C)Oc3ccc(Cl)cc3)c(-c3ccc(F)cc3)nc2c1	-19% (inactive)
Cc1ccc(-c2nc3cc(NC(=O)COc4ccc([N+](=O)[O-])cc4)ccc3o2)cc1C	21.6% (inactive)
C[C@H]1CN([C@@H](C)CO)C(=O)c2cc(C#CCN(C)C)cnc2O[C@H]1CN(C)C(=O)Cc1ccccc1	-0.24% (inactive)
CCCC#Cc1cnc2c(c1)C(=O)N([C@H](C)CO)C[C@H](C)[C@H](CN(C)S(=O)(=O)c1cn(C)cn1)O2	5.56% (inactive)
O=C(CSc1nnc2ccc3ccccc3n12)Nc1ccc2c(c1)OCCO2	64.7% (active)
CN(C)CCNc1oc(COc2ccc(F)cc2)nc1C#N	-4.45% (inactive)
Cc1sc2ncnc(SCC(=O)Nc3ccccc3)c2c1-c1ccccc1	-11.3% (inactive)
C[C@@H]1CN([C@H](C)CO)C(=O)c2cc(-c3ccc(C#N)cc3)cnc2O[C@@H]1CN(C)CC1CC1	-0.916% (inactive)
C[C@@H]1CN([C@H](C)CO)C(=O)c2cc(C#Cc3cccnc3)cnc2O[C@@H]1CN(C)Cc1ccc(F)cc1	5.15% (inactive)
O=C(CN1CCOCC1)Nc1ccc(NC(=O)CN2CCOCC2)c(Cl)c1	-19.4% (inactive)
O=C(CC(C(=O)O)N1CCNCC1)Nc1cccc(Cl)c1 (stereo unspecified)	13.8% (inactive)
COCC#Cc1ccc2c(c1)O[C@@H](CN(C)Cc1ccccn1)[C@@H](C)CN([C@@H](C)CO)S2(=O)=O	5.92% (inactive)
CC(=O)OC[C@H]1O[C@@H](Oc2c(-c3ccc(O)c(O)c3)oc3cc(O)cc(O)c3c2=O)[C@H](O)[C@@H](O)[C@@H]1O	7.83% (inactive)
Cc1cccc(NC(=O)CSc2nnc3c4ccccc4nc(-c4ccccc4)n23)c1	13.8% (inactive)
Cc1ccc(-c2nnc(SCC(=O)Nc3ccccc3OC(F)F)o2)cc1	102% (active)
CCCNC(=O)N(C)C[C@@H]1Oc2ncc(-c3cccc(C#N)c3)cc2C(=O)N([C@@H](C)CO)C[C@H]1C	0.271% (inactive)
CNC[C@H]1Oc2ncc(-c3ccccc3C)cc2C(=O)N([C@@H](C)CO)C[C@@H]1C	6.16% (inactive)
